# In the antibiotic and cytotoxicity screens of Wong et al. (2023):
# In all, about 39,000 compounds went through this assay and about 500 (1.3%) were called active. Many of the other results were omitted from the sample, so actives are more common in it than they were.
# System: S. aureus RN4220
# Assay: growth inhibition call (relative growth <= 0.2)
# Conditions: 50 µM
row,Structure (SMILES),growth inhibition call
1,COc1ccc(S(=O)(=O)Nc2ccc3c(c2)C(=O)N([C@H](C)CO)C[C@@H](C)[C@@H](CN(C)C(=O)NC2CCCCC2)OCCCC[C@H](C)O3)cc1,inactive
2,COc1cc(N2CCC(N(C)C)CC2)ccc1Nc1ncc(Cl)c(Nc2ccccc2P(C)(C)=O)n1,inactive
3,COc1ccc(S(=O)(=O)N(C)C[C@H]2OCCCC[C@@H](C)Oc3ccc(NC(=O)Nc4c(C)noc4C)cc3C(=O)N([C@@H](C)CO)C[C@@H]2C)cc1,inactive
4,OCCOCc1nnn2c1CN(c1ncccn1)CCC2,inactive
5,C[C@@H]1CN([C@H](C)CO)C(=O)Cc2cc(NC(=O)Cc3cn(C)c4ccccc34)ccc2O[C@H]1CN(C)C,inactive
6,CCCN(C)C[C@H]1OCCCC[C@@H](C)Oc2ccc(NC(=O)Nc3ccc(F)cc3)cc2C(=O)N([C@H](C)CO)C[C@@H]1C,inactive
7,Nc1cc(=O)[nH]c(=O)n1-c1ccc(Cl)cc1,inactive
8,C[C@@H]1CN([C@H](C)CO)C(=O)c2cc(NC(=O)CCC(F)(F)F)ccc2O[C@@H](C)CCCCO[C@@H]1CN(C)Cc1ccccc1,inactive
9,COc1cc(C=Cc2ccc(O)cc2)cc(OC)c1,active
10,Cc1cc(C(=O)Nc2cccc3c2O[C@H](CN(C)C(=O)Nc2ccccc2)[C@@H](C)CN([C@H](C)CO)C3=O)n(C)n1,inactive
11,C[C@@H]1CN([C@@H](C)CO)S(=O)(=O)c2ccc(C#Cc3ccccc3)cc2O[C@@H]1CN(C)C(=O)CN(C)C,active
12,C=CC[C@H](CC(=O)NCCO)C(=O)N[C@H](COC(=O)[C@@H](CC=C)CC(=O)OC(C)(C)C)Cc1ccccc1,inactive
13,CC1(C)SC2C(NC(=O)C(N)c3ccc(O)cc3)C(=O)N2C1C(=O)O (stereo not drawn),active
14,CO/N=C(\C(=O)N[C@@H]1C(=O)N2C(C(=O)O)=C(CSc3nnnn3C)CS[C@H]12)c1csc(N)n1,inactive
15,Cc1noc(C)c1NC(=O)Nc1ccc2c(c1)C(=O)N([C@@H](C)CO)C[C@H](C)[C@H](CN(C)C(=O)NC1CCCCC1)OCCCC[C@@H](C)O2,inactive
16,COc1ccc(S(=O)(=O)Nc2ccc3c(c2)CC(=O)N([C@@H](C)CO)C[C@H](C)[C@@H](CN(C)S(C)(=O)=O)O3)cc1,inactive
17,N[C@@]1(C(=O)O)CO[C@H]2[C@H](C(=O)O)[C@H]21,inactive
18,O=C(O)c1ccc(S(=O)(=O)N(Cc2ccc(OC(F)(F)F)cc2)c2ncc(C(F)(F)F)cc2Cl)cc1,active
